Legend:
Conditions in all cases: Compound Concentration (nM):1000
TXK = tested on: TXK
[1] = tested on: TYK2(JH1domain-catalytic)
[2] = tested on: TYK2(JH2domain-pseudokinase)
TYRO3 = tested on: TYRO3
ULK1 = tested on: ULK1
ULK2 = tested on: ULK2
ULK3 = tested on: ULK3
VEGFR2 = tested on: T1, VEGFR2
T1 construct: gene KDR

VPS34 = tested on: T2, VPS34
T2 construct: gene PIK3C3

VRK2 = tested on: VRK2
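Further: KINOMEscan scanMAX binding as percent activity remaining versus control; lower means stronger binding.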

Structure (SMILES) | Percent Control (TXK) [%] | Percent Control [1] [%] | Percent Control [2] [%] | Percent Control (TYRO3) [%] | Percent Control (ULK1) [%] | Percent Control (ULK2) [%] | Percent Control (ULK3) [%] | Percent Control (VEGFR2) [%] | Percent Control (VPS34) [%] | Percent Control (VRK2) [%]
Cl.O=C(Nc1ccc(Oc2ccc3[nH]c(NC(=O)c4ccccc4)nc3c2)cc1)Nc1cc(C(F)(F)F)ccc1F [GW709042A] | 97 | 100 | 100 | 94 | 100 | 100 | 100 | 49 | 100 | 100
CC(C)COC(=O)c1ccc2c(c1)/C(=C/Nc1ccc(S(N)(=O)=O)cc1)C(=O)N2 [GW416981X] | 100 | 42 | 100 | 100 | 0.1 | 0.3 | 13 | 63 | 100 | 100
CC1=C(C(=O)Nc2ccc3[nH]ncc3c2)C(c2ccc3ccccc3c2)CC(=O)N1 (centres unmarked) [GSK270822A] | 91 | 10 | 58 | 83 | 82 | 79 | 93 | 90 | 79 | 36
O=C(Nc1n[nH]c2nc(-c3ccc(O)cc3)c(Br)cc12)C1CC1 [SB-725317] | 100 | 52 | 100 | 100 | 100 | 100 | 100 | 57 | 100 | 100
COc1ccc2[nH]c3c4[nH]c5ccc(OC)cc5c4c4c(c3c2c1)C(=O)NC4=O [GW296115X] | 100 | 87 | 84 | 71 | 100 | 87 | 43 | 59 | 80 | 98
COc1cc(N2CCN(C(C)C)CC2)ccc1Nc1nc(Nc2ccc(F)cc2C(=O)NC[C@@H](O)CO)c2cc[nH]c2n1 [GSK1392956A] | 92 | 100 | 100 | 74 | 65 | 77 | 100 | 100 | 82 | 68
NS(=O)(=O)c1ccc(N/N=C2\C(=O)Nc3ccc(-c4cnco4)cc32)cc1 [GW276655] | 76 | 24 | 37 | 40 | 84 | 82 | 40 | 71 | 92 | 89
Cl.O=C(Nc1ccc(Oc2ccc3[nH]c(NC(=O)c4ccco4)nc3c2)cc1)Nc1cc(C(F)(F)F)ccc1F [GW683134A] | 80 | 100 | 100 | 71 | 100 | 89 | 62 | 20 | 100 | 100
NS(=O)(=O)c1ccc(Nc2ncc(-c3ccccc3)o2)cc1 [GW572399X] | 100 | 100 | 100 | 100 | 100 | 91 | 88 | 22 | 100 | 100
C[C@@H](Oc1cc(-n2cnc3ccc(OC4CCN(C)CC4)cc32)sc1C(N)=O)c1ccccc1Cl [GSK579289A] | 60 | 100 | 93 | 92 | 71 | 44 | 100 | 64 | 29 | 95
CCS(=O)(=O)c1ccc(OC)c(Nc2ncc(-c3cccc(F)c3)o2)c1 [GW621970X] | 42 | 100 | 100 | 73 | 88 | 95 | 100 | 2.4 | 100 | 93
Cl.O=C(O[C@H]1CN[C@H](C#Cc2cc3ncnc(Nc4ccc5c(cnn5Cc5ccccc5)c4)c3s2)C1)N1CCOCC1 [GSK200398A] | 83 | 100 | 97 | 100 | 62 | 86 | 91 | 89 | 98 | 87
COc1ccc2c(-c3ccnc(Nc4cccc(OC(F)(F)F)c4)n3)cnn2n1 [GW810372X] | 67 | 98 | 75 | 100 | 100 | 100 | 100 | 73 | 29 | 95
Cl.c1ccc(Cc2nc3ccc(Nc4ncnc5ccccc45)cc3[nH]2)cc1 [GR269666A] | 100 | 100 | 100 | 90 | 67 | 100 | 93 | 72 | 100 | 100
COc1ccc2cc(-c3c(-c4ccncc4)nc(-c4ccc(S(C)(=O)=O)cc4C)n3C)ccc2c1 [SB-633825] | 90 | 73 | 100 | 72 | 72 | 88 | 73 | 49 | 86 | 58
NS(=O)(=O)c1ccc(N/N=C2\C(=O)Nc3ccc(C(=O)NCc4ccncc4)cc32)cc1 [GW300657X] | 100 | 70 | 31 | 80 | 15 | 26 | 31 | 84 | 71 | 74
Cl.O=S1CCN(Cc2ccc(-c3ccc4ncnc(Nc5ccc(OCc6ccccc6)c(F)c5)c4c3)o2)CC1 [GW576924A] | 100 | 100 | 100 | 100 | 90 | 100 | 94 | 97 | 100 | 100
CCn1c(-c2nonc2N)nc2c(C#CC(C)(C)O)nc(OCCNC)cc21.Cl [GSK949675] | 100 | 95 | 95 | 100 | 88 | 100 | 94 | 83 | 100 | 67
CCS(=O)(=O)c1ccc(OC)c(Nc2ncc(-c3cccc(OC)c3)o2)c1 [GW580509X] | 74 | 100 | 100 | 100 | 87 | 80 | 99 | 23 | 100 | 100
NS(=O)(=O)c1ccc(N/N=C2\C(=O)Nc3ccc(Cl)cc32)cc1 [GW280670X] | 100 | 98 | 100 | 100 | 100 | 100 | 100 | 52 | 100 | 100

From publication PMC7826789 (International Journal of Molecular Sciences, 2021)
